Results published in PubChem BioAssay.
Records with an inconclusive call do not appear. Active and inactive are the calls of the source. Unless noted, the rule behind the calls is not given here.

What was measured:
[1] = yeast TOR pathway RPL19A-GFP modulators, primary screen, cell-based, S. cerevisiae, multiplex flow cytometry (AID 1862; in the data active = percent of DMSO control GFP below about 86%;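 note: lower values mimic rapamycin by blocking the RPL19A rise seen in DMSO cells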); details: S. cerevisiae RPL19A-GFP strain, flow cytometry fluorescence, 3 h; at 10 µM; stronger effect = lower value
[2] = modulators of MEP2-GFP levels in yeast, primary screen, S. cerevisiae, multiplex flow cytometry (AID 1867;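 active = GFP response, as percent of the DMSO control, above the screen-wide mean plus 3 SD, about 139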;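 note: median GFP channel fluorescence of barcode-gated MEP2-GFP cells measured by flow cytometry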); details: S. cerevisiae MEP2-GFP strain, 3 h, at 10 µM, stronger effect = higher value
[3] = modulators of CIT2-GFP expression in yeast, primary screen, S. cerevisiae, GFP fusion, multiplex flow cytometry (AID 1870;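 active = percent response above a set limit, the screen-wide mean plus 3 SD, cut at about 130% in these data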;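 note: barcoded CIT2-GFP strain pooled with four other GFP strains with rapamycin as positive control; median GFP fluorescence per well over plate mean of DMSO wells so 100% = DMSO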); details: 3 h, at 10 µM, stronger effect = higher value
[4] = modulators of LAP4-GFP expression in yeast, primary screen, S. cerevisiae, multiplex flow cytometry (AID 1873;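 active = GFP signal, as percent of the solvent control, above the screen mean plus 3 SD, about 149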); details: 3 h, at 10 µM, stronger effect = higher value
[5] = modulators of AGP1-GFP expression in yeast TOR pathway, primary screen, cell-based, multiplex flow cytometry, S. cerevisiae (AID 1887;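 active = GFP signal above the screen-wide mean plus 3 SD, that is over about 124.5% of the solvent control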;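 note: AGP1-GFP fusion strain of S. cerevisiae within a five-strain barcoded multiplex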); details: 3 h, at 10 µM, stronger effect = higher value
[6] = inhibitors of CD8+ T cell-vesicle binding, pilot screen, LFA-1/ICAM-1 modulator project, MLPCN validation set, flow cytometry (AID 2523;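 active = response below a set limit, under 55% cells CD8-positive and vesicle-bound, and CD8 cells' 90th-percentile brightness under 279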;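 for vesicle binding response: mean PE anti-B7-1 fluorescence of CD8+ cells relative to row control; 100% = QL9-loaded vesicles with DMSO vehicle in the same plate row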); details: 2C mouse CD8+ T cells, at 7 µM, stronger effect = lower value; double positive events: measured here: CD8+/vesicle+ event percentage
[7] = molecular target: Integrin beta-1 (Homo sapiens) + Integrin alpha-4 (Homo sapiens) (UniProt P13612+P05556); test: inhibition of HUTS-21 binding to VLA-4, pilot screen, VLA-4 allosteric modulator project, U937 cells, HUTS-21 mAb, flow cytometry, validation set (AID 2674;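 active = inhibition above 50%, about 3 SD of the validation set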;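 note: antibody binding induced by the VLA-4 ligand LDV present at three times its Kd; 0% = LDV ligand with antibody and no compound and 100% = antibody without LDV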); details: HUTS-21 LIBS mAb binding, at 6.7 µM, stronger effect = higher value
[8] = superoxide lowering in aged yeast cells, pilot screen, validation compound set (AID 2706;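 active = superoxide response below 65% of plate, a cut near 3 SD across the whole screen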;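 note: yeast exposed to compound for one week at 30 degrees C before staining; 100% = mean of all compound wells on the same plate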); details: S. cerevisiae aging, superoxide DHE fluorescence; at 10 µM; stronger effect = lower value
[9] = molecular target: Beta-adrenergic receptor kinase 1 (Homo sapiens) (UniProt P25098); test: GRK2 binders displacing RNA aptamer, biochemical, validation, human GRK2, bead flow cytometry (AID 488806;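 active = aptamer binding inhibition above 30%, about 3 SD of noise from non-fluorescent compounds; inactive = inhibition at or below 30%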); details: bead-bound GRK2, FAM-aptamer displacement, at 10 µM, stronger effect = higher value
[10] = molecular target: Beta-2 adrenergic receptor (Homo sapiens) (UniProt P07550); test: beta2AR agonists driving receptor internalization, pilot screen, cell-based, FAP fluorogen, flow cytometry, validation set (AID 504459;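 active = percent response above 42, roughly 3 SD of non-fluorescent test compounds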;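 note: agonist-driven loss of surface beta2AR via internalization measured by FAP dye flow cytometry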); details: Am2.2-beta2AR cells, FAP surface receptor flow cytometry; at 10 µM; stronger effect = higher value
[11] = molecular target: AP-2 complex subunit beta (Homo sapiens) (UniProt P63010); test: inhibitors of arrestin peptide binding to AP2, pilot screen, biochemical, validation set, GST-AP2 beads, flow cytometry (AID 504541;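 active = inhibition above 54%, about 3 SD of non-fluorescent compounds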;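 note: AP2 carries R879A mutation and is captured from E. coli lysate; bead-bound FITC arrestin peptide fluorescence measuring arrestin peptide binding to AP2; 0% = DMSO wells and 100% = excess unlabeled arrestin peptide control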); details: FITC arrestin peptide, at 10 µM, stronger effect = higher value
[12] = yeast V-ATPase proton transport modulators, S. cerevisiae, pHLuorin, HTS validation (AID 504600; in the data active = response above about 15%;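 note: plate controls were DMSO for no effect and reference compound for full effect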); details: S. cerevisiae pHLuorin cytosolic pH, at 10 µM, stronger effect = higher value
[13] = system: anti-desmoglein-3 scFv antibody binding to human DSG3; test: inhibitors of anti-DSG3 scFv binding to DSG3, pilot screen, biochemical, validation compound set, bead-based, flow cytometry (AID 588368;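 active = binding below the plate cutoff, the plate median minus 3 SD, with a reading above zero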;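 note: signal is the median channel fluorescence of bead-bound GFP antibody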); details: Protein G beads, DSG3-Fc, scFv-GFP binding, at 10 µM, stronger effect = lower value
[14] = system: Botulinum neurotoxin type F light chain protease (Clostridium botulinum); test: Botulinum neurotoxin type F light chain protease inhibition, multiplex microsphere flow cytometry, validation set (AID 588459); details: multiplex microsphere protease substrate cleavage assay, at 10 µM, stronger effect = higher value
[15] = molecular target: Botulinum neurotoxin type A (Clostridium botulinum) (UniProt P0DPI0); test: BoNT/A light chain protease inhibitors, biochemical, multiplex microsphere flow cytometry, validation set (AID 588460); details: at 10 µM, stronger effect = higher value
[16] = molecular target: Lethal factor (Bacillus anthracis) (UniProt P15917); test: Lethal factor protease inhibitors, Bacillus anthracis, multiplex microsphere cleavage assay, validation set (AID 588461); details: flow cytometry, at 10 µM, stronger effect = higher value
[17] = inhibitors of fungal efflux pumps CDR1, CDR2, MDR1, pilot screen, validation compound set, multiplex, phenotypic (AID 588506;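 active = efflux inhibition above 0.42, the validation set average plus 4 SD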;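 note: Nile Red retained in cells so higher fluorescence means more efflux inhibition; 0 = negative control wells and 1 = enniatin B 25 µM full block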); details: S. cerevisiae pump-expressing triplex, Nile Red efflux flow cytometry; at 10 µM; stronger effect = higher value
[18] = molecular target: ATP-binding cassette sub-family B member 6 (Homo sapiens) (UniProt Q9NP58); test: ABCB6 transporter inhibitors, pilot screen, K562-ABCB6 cells, flow cytometry, validation set (AID 588550;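 active = inhibition above the screen-wide mean plus 3 SD, about 51%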;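 note: 0% = DMSO wells and 100% = benzethonium chloride 70 µM positive control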); details: K562-ABCB6 porphyrin accumulation, 1 h, at 10 µM, stronger effect = higher value
[19] = promoters of myeloid differentiation in arrested cells, primary screen, cell-based, GFP/MAC1 double positive, flow cytometry, validation set (AID 588685;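 active = differentiation response of at least 50%, scaled between solvent and reference control, from cells with both markers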;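 note: compound exposure lasts four days before antibody staining and flow analysis; 0% = DMSO wells and 100% = 5 µM fulvestrant positive control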); details: ER-HoxA9 marrow cells, stronger effect = higher value

Sequence of Beta-2 adrenergic receptor (Homo sapiens) (P07550 whole entry, looked up): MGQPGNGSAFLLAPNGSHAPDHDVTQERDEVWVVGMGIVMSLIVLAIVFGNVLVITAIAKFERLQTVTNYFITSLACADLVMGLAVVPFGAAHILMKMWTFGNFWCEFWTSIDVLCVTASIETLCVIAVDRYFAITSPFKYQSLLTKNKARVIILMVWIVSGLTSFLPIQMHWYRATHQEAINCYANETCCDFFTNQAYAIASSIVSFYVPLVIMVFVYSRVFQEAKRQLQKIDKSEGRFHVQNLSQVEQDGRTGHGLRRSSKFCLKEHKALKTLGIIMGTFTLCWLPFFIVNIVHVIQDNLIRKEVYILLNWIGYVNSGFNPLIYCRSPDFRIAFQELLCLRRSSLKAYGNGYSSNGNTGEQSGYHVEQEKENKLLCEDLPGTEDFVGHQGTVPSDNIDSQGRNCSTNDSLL
Sequence of Botulinum neurotoxin type A (Clostridium botulinum) (P0DPI0 whole entry, looked up): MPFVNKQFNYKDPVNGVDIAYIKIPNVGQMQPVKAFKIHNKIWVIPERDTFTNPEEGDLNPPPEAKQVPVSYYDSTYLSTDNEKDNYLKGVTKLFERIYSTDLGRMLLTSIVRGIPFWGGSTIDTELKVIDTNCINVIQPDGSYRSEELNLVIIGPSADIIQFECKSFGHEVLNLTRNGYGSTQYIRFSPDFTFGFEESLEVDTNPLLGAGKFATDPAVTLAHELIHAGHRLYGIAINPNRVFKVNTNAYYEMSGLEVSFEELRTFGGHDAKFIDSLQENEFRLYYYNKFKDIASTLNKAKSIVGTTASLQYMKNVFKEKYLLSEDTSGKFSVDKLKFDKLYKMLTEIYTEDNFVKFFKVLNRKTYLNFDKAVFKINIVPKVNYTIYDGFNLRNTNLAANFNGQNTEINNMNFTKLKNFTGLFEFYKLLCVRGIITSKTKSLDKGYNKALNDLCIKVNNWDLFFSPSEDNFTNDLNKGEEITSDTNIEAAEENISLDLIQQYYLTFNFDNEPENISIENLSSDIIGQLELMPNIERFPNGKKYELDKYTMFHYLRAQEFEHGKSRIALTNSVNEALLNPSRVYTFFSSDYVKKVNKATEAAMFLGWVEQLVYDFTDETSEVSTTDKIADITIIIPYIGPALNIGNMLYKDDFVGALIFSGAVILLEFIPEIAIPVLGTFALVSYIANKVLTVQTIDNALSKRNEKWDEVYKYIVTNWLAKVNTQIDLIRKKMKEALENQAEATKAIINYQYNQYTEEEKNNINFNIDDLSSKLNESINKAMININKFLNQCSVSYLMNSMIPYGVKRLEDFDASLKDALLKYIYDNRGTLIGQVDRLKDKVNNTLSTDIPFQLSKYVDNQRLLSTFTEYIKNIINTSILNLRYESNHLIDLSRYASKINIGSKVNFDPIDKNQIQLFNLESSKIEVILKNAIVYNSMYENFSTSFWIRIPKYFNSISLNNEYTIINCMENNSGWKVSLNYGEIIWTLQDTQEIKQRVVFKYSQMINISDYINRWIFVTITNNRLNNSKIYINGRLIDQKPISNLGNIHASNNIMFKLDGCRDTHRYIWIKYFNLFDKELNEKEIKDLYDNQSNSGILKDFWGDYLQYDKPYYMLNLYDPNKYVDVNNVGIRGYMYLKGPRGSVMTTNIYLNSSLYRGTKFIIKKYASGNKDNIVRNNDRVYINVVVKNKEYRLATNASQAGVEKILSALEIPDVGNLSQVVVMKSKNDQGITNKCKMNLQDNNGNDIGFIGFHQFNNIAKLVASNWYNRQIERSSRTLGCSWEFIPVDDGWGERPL
Sequence of Lethal factor (Bacillus anthracis) (P15917 whole entry, looked up): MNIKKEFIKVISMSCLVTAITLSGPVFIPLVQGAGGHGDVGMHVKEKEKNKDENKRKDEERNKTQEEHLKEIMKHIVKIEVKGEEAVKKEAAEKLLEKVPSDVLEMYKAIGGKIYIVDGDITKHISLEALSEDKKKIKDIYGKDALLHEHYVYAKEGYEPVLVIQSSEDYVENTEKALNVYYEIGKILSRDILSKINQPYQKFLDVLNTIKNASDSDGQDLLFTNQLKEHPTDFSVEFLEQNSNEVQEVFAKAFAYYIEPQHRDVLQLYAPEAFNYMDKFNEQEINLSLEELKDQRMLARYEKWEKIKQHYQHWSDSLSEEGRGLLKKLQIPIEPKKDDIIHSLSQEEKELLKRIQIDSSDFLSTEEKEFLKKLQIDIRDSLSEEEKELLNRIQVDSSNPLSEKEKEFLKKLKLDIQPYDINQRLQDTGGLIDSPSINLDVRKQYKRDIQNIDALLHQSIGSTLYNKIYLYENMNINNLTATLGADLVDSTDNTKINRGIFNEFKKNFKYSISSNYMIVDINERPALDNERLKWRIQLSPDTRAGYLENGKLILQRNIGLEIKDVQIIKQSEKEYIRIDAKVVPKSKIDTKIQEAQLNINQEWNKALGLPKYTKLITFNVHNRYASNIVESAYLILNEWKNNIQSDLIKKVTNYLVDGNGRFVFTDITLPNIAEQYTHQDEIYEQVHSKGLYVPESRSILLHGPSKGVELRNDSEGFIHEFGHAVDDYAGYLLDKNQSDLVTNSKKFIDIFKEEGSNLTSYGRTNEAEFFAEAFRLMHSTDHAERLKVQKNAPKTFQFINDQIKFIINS
Sequence of Integrin beta-1 (Homo sapiens) + Integrin alpha-4 (Homo sapiens) (P05556 whole entry, looked up): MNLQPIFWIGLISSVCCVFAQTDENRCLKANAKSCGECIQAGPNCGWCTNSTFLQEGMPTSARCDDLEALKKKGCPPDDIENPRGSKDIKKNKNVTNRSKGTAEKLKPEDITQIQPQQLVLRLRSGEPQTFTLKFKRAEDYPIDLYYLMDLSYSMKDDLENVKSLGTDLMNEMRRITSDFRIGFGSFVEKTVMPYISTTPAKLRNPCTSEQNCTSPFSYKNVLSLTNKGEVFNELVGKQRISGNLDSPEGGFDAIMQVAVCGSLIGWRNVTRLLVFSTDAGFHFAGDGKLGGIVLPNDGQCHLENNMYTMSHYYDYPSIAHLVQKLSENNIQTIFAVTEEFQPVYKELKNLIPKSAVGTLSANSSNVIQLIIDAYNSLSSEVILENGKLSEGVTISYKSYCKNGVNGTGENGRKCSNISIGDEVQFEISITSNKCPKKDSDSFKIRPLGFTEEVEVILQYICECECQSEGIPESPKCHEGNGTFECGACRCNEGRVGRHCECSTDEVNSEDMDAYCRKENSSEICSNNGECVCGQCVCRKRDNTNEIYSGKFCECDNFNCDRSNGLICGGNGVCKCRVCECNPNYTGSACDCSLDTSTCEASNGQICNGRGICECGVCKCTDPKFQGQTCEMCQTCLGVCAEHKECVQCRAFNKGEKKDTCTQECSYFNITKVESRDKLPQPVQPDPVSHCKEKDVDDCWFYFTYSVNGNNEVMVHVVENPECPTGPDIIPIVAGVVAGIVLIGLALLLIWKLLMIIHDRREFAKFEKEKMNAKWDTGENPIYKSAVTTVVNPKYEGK
Sequence of Integrin beta-1 (Homo sapiens) + Integrin alpha-4 (Homo sapiens) (P13612 whole entry, looked up): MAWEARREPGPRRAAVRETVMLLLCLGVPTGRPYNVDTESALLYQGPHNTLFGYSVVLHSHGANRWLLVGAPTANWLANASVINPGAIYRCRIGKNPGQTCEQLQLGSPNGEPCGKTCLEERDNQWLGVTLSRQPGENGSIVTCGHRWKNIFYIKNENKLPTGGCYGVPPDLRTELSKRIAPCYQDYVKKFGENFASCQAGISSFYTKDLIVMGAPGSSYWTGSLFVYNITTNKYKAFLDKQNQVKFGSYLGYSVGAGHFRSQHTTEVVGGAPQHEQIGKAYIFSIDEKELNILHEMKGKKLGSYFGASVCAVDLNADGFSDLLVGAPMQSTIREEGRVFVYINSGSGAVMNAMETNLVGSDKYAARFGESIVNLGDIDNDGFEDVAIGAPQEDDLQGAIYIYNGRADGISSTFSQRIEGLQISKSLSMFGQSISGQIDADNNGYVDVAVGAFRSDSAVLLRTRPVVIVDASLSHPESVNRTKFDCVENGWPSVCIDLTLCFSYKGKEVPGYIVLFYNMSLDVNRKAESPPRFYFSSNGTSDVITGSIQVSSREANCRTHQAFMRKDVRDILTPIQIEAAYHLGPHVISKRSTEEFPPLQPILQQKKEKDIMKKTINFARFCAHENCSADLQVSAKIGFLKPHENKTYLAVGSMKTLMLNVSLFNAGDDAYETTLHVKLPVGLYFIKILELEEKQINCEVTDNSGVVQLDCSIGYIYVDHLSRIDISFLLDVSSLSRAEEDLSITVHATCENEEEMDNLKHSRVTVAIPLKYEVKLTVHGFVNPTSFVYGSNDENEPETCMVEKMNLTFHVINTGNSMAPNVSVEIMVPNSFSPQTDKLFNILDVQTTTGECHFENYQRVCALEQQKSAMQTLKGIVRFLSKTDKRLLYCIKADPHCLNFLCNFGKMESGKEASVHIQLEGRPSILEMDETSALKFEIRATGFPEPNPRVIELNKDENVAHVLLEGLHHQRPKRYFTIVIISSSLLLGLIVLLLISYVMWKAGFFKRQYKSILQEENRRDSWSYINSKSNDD
Sequence of Beta-adrenergic receptor kinase 1 (Homo sapiens) (P25098 whole entry, looked up): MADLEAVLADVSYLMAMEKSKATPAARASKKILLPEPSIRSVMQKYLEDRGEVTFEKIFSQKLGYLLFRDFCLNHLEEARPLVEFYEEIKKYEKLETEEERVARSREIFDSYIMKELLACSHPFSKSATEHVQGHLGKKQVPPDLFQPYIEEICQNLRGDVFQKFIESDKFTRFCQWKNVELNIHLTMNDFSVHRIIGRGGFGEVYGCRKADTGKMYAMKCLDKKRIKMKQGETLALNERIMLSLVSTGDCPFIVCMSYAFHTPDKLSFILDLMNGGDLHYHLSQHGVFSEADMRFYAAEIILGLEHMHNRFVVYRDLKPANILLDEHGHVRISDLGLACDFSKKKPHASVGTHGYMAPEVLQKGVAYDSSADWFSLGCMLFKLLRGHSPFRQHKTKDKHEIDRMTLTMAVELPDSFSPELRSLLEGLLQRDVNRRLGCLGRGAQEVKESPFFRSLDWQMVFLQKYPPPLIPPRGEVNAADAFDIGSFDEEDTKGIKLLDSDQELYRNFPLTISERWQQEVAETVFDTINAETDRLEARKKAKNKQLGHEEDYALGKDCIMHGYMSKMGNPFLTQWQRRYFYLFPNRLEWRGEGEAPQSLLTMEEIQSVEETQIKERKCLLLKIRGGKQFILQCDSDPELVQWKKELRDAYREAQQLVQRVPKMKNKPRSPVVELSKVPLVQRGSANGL

C[N+]1(C)[C@@H]2CC[C@H]1CC(OC(=O)C(CO)c1ccccc1)C2 (stereo not given in full)
64.9%: double positive events [6]
inactive: percent of DMSO control GFP [1] 105% | GFP response vs DMSO [2] 96.3% | percent response of DMSO control [3] 105% | GFP response vs DMSO [4] 113% | GFP response, % of DMSO [5] 110% | vesicle binding response [6] 7000% | inhibition [7] -14.1% | superoxide response (% of plate) [8] 91% | aptamer binding inhibition [9] 1% | response [10] -8.13% | inhibition [11] -5.05% | response [12] 0.35% | binding (% of control) [13] 98% | inhibition [14] 3.3% | inhibition [15] -0.2% | inhibition [16] -4.9% | efflux inhibition (fraction of control) [17] -0.1 | inhibition [18] 7% | differentiation response [19] -15.2%

COc1ccc(CN2CC3CC(C2)c2cccc(=O)n2C3)cc1OC (stereo not given)
60.2%: double positive events [6]
inactive: percent of DMSO control GFP [1] 105% | GFP response vs DMSO [2] 101% | percent response of DMSO control [3] 95.4% | GFP response vs DMSO [4] 84.1% | GFP response, % of DMSO [5] 95.1% | vesicle binding response [6] 170% | inhibition [7] 14.1% | superoxide response (% of plate) [8] 93% | aptamer binding inhibition [9] 0% | response [10] 2.8% | inhibition [11] -0.56% | response [12] 1% | binding (% of control) [13] 100% | inhibition [14] 1.7% | inhibition [15] -1.2% | inhibition [16] -0.8% | efflux inhibition (fraction of control) [17] 0.39 | inhibition [18] 8% | differentiation response [19] 4.15%

Cc1cc2c(C(C)C)c(O)c(O)c(C=O)c2c(O)c1-c1c(C)cc2c(C(C)C)c(O)c(O)c(C=O)c2c1O
inactive: percent of DMSO control GFP [1] 107% | GFP response vs DMSO [2] 103% | percent response of DMSO control [3] 97% | GFP response vs DMSO [4] 130% | GFP response, % of DMSO [5] 112% | vesicle binding response [6] 161% | inhibition [7] 11.7% | superoxide response (% of plate) [8] 119% | aptamer binding inhibition [9] 5% | response [10] -1.41% | inhibition [11] 14% | response [12] 1.35% | inhibition [14] 2.6% | inhibition [15] 0.9% | inhibition [16] -7.5% | efflux inhibition (fraction of control) [17] 0.25 | inhibition [18] -3% | differentiation response [19] 16.7%
63.4%: double positive events [6]
active: binding (% of control) [13] 64.8%

CC(C)[N+](C)(CCC(C(N)=O)(c1ccccc1)c1ccccc1)C(C)C
inactive: percent of DMSO control GFP [1] 105% | GFP response vs DMSO [2] 107% | percent response of DMSO control [3] 107% | GFP response vs DMSO [4] 99.1% | GFP response, % of DMSO [5] 106% | vesicle binding response [6] 144% | inhibition [7] 5.61% | superoxide response (% of plate) [8] 110% | aptamer binding inhibition [9] 2% | response [10] 9.5% | inhibition [11] -5.08% | response [12] 0.78% | binding (% of control) [13] 101% | inhibition [14] -5% | inhibition [15] -2.6% | inhibition [16] -9.4% | efflux inhibition (fraction of control) [17] -0.61 | inhibition [18] 21% | differentiation response [19] -8.96%
61.6%: double positive events [6]
